# Source: PubChem BioAssay
# Active and inactive are the calls of the source.
# Experiments:
# [1] = tested on: XIP peptide (Xip251-270) binding; assay: XIP fragment 251-270 binding compounds – biochemical, small-molecule microarray, fluorescence 635/667 nm, 0.1 µg/mL protein, primary screen (AID 1182); settings: fluorescent protein binding, 635 nm, higher = more signal, called active from +8 up or from −8 down
# [2] = tested on: XIP peptide (Xip251-270); assay: compounds binding XIP fragment 251-270 – biochemical, small-molecule microarray, fluorescence 635/667 nm, 0.5 µg/mL protein, primary screen (AID 1183); settings: fluorescence 635 nm, higher = more signal
# [3] = blood-stage malaria parasite viability loss – strain 3D7, DAPI fluorescence, 100 nL, primary screen (AID 1184);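 further: parasites grown inside human red blood cells in medium with human serum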; settings: P. falciparum 3D7 growth, 3 d, higher = more signal
# [4] = target: Homeobox protein Hox-A13 (Mus musculus) (UniProt Q62424); assay: disruptors of Hoxa13 oligonucleotide interaction – biochemical, fluorescence polarization, labeled oligonucleotide, primary screen (AID 1185); settings: Hoxa13:DNA binding, 15 min, higher = more signal, called active from +8 up or from −8 down
# Sequence of Homeobox protein Hox-A13 (Mus musculus) (Q62424 whole entry, looked up): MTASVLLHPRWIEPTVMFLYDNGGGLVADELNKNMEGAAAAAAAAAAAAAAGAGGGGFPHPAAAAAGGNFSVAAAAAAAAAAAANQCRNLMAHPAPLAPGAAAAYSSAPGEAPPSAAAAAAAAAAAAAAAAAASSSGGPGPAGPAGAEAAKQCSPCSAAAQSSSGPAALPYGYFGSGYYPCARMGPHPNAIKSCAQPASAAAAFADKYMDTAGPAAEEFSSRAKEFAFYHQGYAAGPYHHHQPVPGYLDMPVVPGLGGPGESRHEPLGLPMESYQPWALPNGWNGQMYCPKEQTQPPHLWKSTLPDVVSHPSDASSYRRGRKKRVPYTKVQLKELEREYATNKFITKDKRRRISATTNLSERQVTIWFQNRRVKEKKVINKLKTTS
Compound,composite z-score [1],composite z-score [2],z-score [3],z-score [4]
CC=CC1=C(CO)C(=O)[C@@H]2O[C@@H]2C1=O,3.73 (inactive),0.736,0.908,-3.53 (inactive)
CCOC(=O)[C@H](Cc1ccccc1)NC(=O)CCC1CC(OC(=O)NCCc2ccc(F)cc2)CC2(CCCC(COC(=O)NCCOC)O2)O1 (some centres not stated),1.99 (inactive),0.0681,-0.218,-6.28 (inactive)
CCOC(=O)[C@H](CC(C)C)NC(=O)CCC1CC(OC(=O)NCCc2ccc(F)cc2)CC2(CCCC(COC(=O)NCCc3ccc(Cl)cc3)O2)O1 (some centres not stated),1.08 (inactive),0.571,-1.9,-6.52 (inactive)
CC(=O)OC[C@H]1O[C@H](C#Cc2ccccc2)C=C[C@@H]1OC(C)=O,-0.794 (inactive),0.823,0.0037,-3 (inactive)
CCOC(=O)[C@H](CC(C)C)NC(=O)CCC1CC(OC(=O)NCc2ccc3c(c2)OCO3)CC2(CCCC(COC(=O)NCC(c3ccccc3)c3ccccc3)O2)O1 (some centres not stated),0.717 (inactive),-0.0305,-0.11,-6.66 (inactive)
COC(=O)CC=C[C@@H](C)[C@@H](C=NO[C@@H]1O[C@H](COC(C)=O)[C@@H](OC(C)=O)[C@H](OC(C)=O)[C@H]1OC(C)=O)NS(=O)(=O)c1ccc(C)cc1,-0.0076 (inactive),0.203,-0.0818,-5.17 (inactive)
O=C(NN=C1C[C@@H](O)[C@@H](O)[C@@H]2[C@@H]3C(=O)N(C[C@@H]4CCCO4)C(=O)[C@@H]3CC[C@@H]12)OCc1ccccc1,1.77 (inactive),0.126,0.263,0.756 (inactive)
COc1ccc(COC(=O)NN=C2C[C@@H](O)[C@@H](O)[C@@H]3[C@@H]4C(=O)N(Cc5ccccc5)C(=O)[C@@H]4CC[C@H]23)cc1,0.0712 (inactive),-0.0564,0.908,-1.81 (inactive)
COc1ccc(O[C@H]2C=C[C@@H](c3ccccc3)O[C@@H]2COC(=O)CCC(C)=NO[C@@H]2O[C@H](COC(C)=O)[C@@H](OC(C)=O)[C@H](OC(C)=O)[C@H]2OC(C)=O)cc1,0.427 (inactive),0.495,-0.0102,-4.34 (inactive)
CC(C)=CCCC(C)=CCON=C1C[C@@H](O)[C@@H](O)[C@@H]2[C@@H]3C(=O)N(C(C)(C)C)C(=O)[C@@H]3CC[C@@H]12,-0.119 (inactive),0.233,-1.34,-1.09 (inactive)
CO[C@H]1COC(=O)[C@@H](Cc2ccccc2)NC(=O)[C@@H](C)COC(=O)CCC[C@@H]1C,0.0283 (inactive),0.171,-0.0331,-0.733 (inactive)
CCOC(=O)[C@H](Cc1ccccc1)NC(=O)CCC1CC(OC(=O)NCCc2ccc(F)cc2)CC2(CCCC(COC(=O)NCC3CCCCC3)O2)O1 (some centres not stated),0.233 (inactive),0.605,-1.82,-2.33 (inactive)
Cc1cc2c(nc1C)CCCCN2CC(C)ON=C1[C@H]2CCn3c(=O)n(-c4ccccc4)c(=O)n3[C@H]2[C@H](O)[C@@H]2O[C@H]12 (some centres not stated),-0.239 (inactive),0.7,-1.94,-4.23 (inactive)
COC(=O)CC=C[C@@H](C)[C@@H](C=NOC[C@H]1O[C@H](c2ccccc2)C=C[C@@H]1Oc1ccc(OC)cc1)NS(=O)(=O)c1ccc(C)cc1,-0.0195 (inactive),-0.827,-0.683,-2.52 (inactive)
CC(=O)O[C@H]1C2=CO[C@H](C)[C@H]3[C@H]4C5=C([C@H](O)[C@H]6O[C@H]6C5=O)[C@H](OC4C)[C@@]23C(=O)[C@@H]2O[C@@H]21 (some centres not stated),0.533 (inactive),-0.406,-1.24,-1.02 (inactive)
CC(C)CON=C1C[C@@H](O)[C@@H](O)[C@@H]2[C@@H]3C(=O)N(Cc4ccc5c(c4)OCO5)C(=O)[C@@H]3CC[C@H]12,0.798 (inactive),0.202,-0.613,-3.41 (inactive)
O=C(NN=C1C[C@@H](O)[C@@H](O)[C@@H]2[C@@H]3C(=O)N(C[C@@H]4CCCO4)C(=O)[C@@H]3CC[C@H]12)OCc1ccccc1,-0.526 (inactive),-0.314,0.0837,0.901 (inactive)
CCOC(=O)NN=C1C[C@@H](O)[C@@H](O)[C@@H]2[C@@H]3C(=O)N(C(C)(C)C)C(=O)[C@@H]3CC[C@H]12,-0.188 (inactive),0.29,0.202,0.772 (inactive)
COC(=O)CC=C[C@@H](C)[C@@H](C=NO[C@@H](C)c1cn([C@H](CO)Cc2ccccc2)nn1)OC,-0.179 (inactive),0.0522,0.141,-0.41 (inactive)
CCOC(=O)[C@H](CC(C)C)NC(=O)CCC1CC(OC(=O)NCc2cccc3ccccc23)CC2(CCCC(COC(=O)NCCc3ccc(Cl)cc3)O2)O1 (some centres not stated),-0.0551 (inactive),0.111,-1.61,-4.02 (inactive)
CC[C@@H](c1ccccc1)n1c(=O)n2n(c1=O)[C@H]1[C@H](O)[C@@H]3O[C@@H]3C(=NOC[C@@H](O)COCc3ccco3)[C@H]1CC2,-0.0593 (inactive),-0.268,-0.949,-3.57 (inactive)
CCC=CCCC(OC(=O)c1ccc(Br)cc1)C1=CCCCC1=O (configuration not stated),0.84 (inactive),0.49,-0.713,-3.22 (inactive)

Compound,composite z-score [1],composite z-score [2],z-score [3],z-score [4]
COC(=O)CC=C[C@@H](C)[C@H](OCc1cccc(-c2ccccc2)c1)C1CCCCC1,0.704 (inactive),0.881,-0.257,-1.35 (inactive)
CCOC(=O)[C@H](CC(C)C)NC(=O)CCC1CC(OC(=O)NCc2cccc3ccccc23)CC2(CCCC(COC(=O)NCCOC)O2)O1 (some centres not stated),-0.182 (inactive),0.446,-1.88,-3.68 (inactive)
COC(=O)[C@H](C)NC(=O)CCC1CC(OC(=O)NCc2ccc3c(c2)OCO3)CC2(CCCC(COC(=O)NCCc3ccccc3OC)O2)O1 (some centres not stated),0.516 (inactive),0.588,-0.143,-6.43 (inactive)
C[C@H]1COC(=O)[C@@H]2CCCN2C(=O)[C@@H](C)COC(=O)[C@H](Cc2ccccc2)NC1=O,-0.102 (inactive),0.435,-0.735,0.163 (inactive)
CCN1C(=O)[C@H]2[C@H]3[C@H](O)[C@H](O)CC(=NOCC(C)C)[C@@H]3CC[C@H]2C1=O,0.821 (inactive),0.645,-0.108,-1.62 (inactive)
CCOC(=O)CCN1C(=O)[C@H]2[C@H]3[C@H](O)[C@H](O)CC(=NNC(=O)OCc4ccccc4)[C@@H]3CC[C@H]2C1=O,0.0651 (inactive),0.791,-0.597,0.897 (inactive)
CO[C@@H]1COC(=O)[C@@H]2CCCN2C(=O)[C@@H](C)COC(=O)CC=C[C@H]1C,0.523 (inactive),0.569,0.442,-0.236 (inactive)
C[C@H]1Cc2c(COc3ccccc3)nc3c(c2CO1)CN(CCOc1ccccc1)CC3,-0.279 (inactive),0.692,0.668,-5.49 (inactive)
C#CCCCON=C1C[C@@H](O)[C@@H](O)[C@@H]2[C@@H]3C(=O)N(Cc4ccccc4)C(=O)[C@@H]3CC[C@@H]12,-0.186 (inactive),-0.148,0.542,-0.417 (inactive)
O=C1C=C[C@@H](O)[C@@H]2[C@@H]3C(=O)N(c4ccc(F)cc4F)C(=O)[C@@H]3CC[C@@H]12,0.25 (inactive),0.165,0.262,0.159 (inactive)
CC(C)=CCCC(C)=CCON=C1C[C@@H](O)[C@@H](O)[C@@H]2[C@@H]3C(=O)N(c4ccc(F)cc4F)C(=O)[C@@H]3CC[C@@H]12,-0.0619 (inactive),0.542,-1.59,-4.62 (inactive)
CC(=O)OC[C@H]1O[C@H](CC=NO[C@H](C)c2cn([C@H](CO)Cc3ccccc3)nn2)C=C[C@@H]1OC(C)=O,0.364 (inactive),0.289,0.242,-1.83 (inactive)
COC(=O)CC=C[C@@H](C)[C@@H](C=NOCC[C@@H]1C=C[C@H](OC(C)=O)[C@@H](COC(C)=O)O1)NS(=O)(=O)c1ccc(C)cc1,0.412 (inactive),0.303,0.0783,-5.32 (inactive)
O=C1[C@H]2[C@H]3[C@H](O)[C@H](O)CC(=NO[C@@H]4O[C@H](CO)[C@@H](O)[C@H](O)[C@H]4O)[C@H]3CC[C@H]2C(=O)N1c1cccc(Oc2ccccc2)c1,-0.373 (inactive),0.538,-0.418,-1.68 (inactive)
Cn1c(=O)n2n(c1=O)[C@H]1[C@H](O)[C@@H]3O[C@@H]3C(=NOCc3ccccc3)[C@H]1CC2,0.899 (inactive),0.382,0.769,-2.35 (inactive)
C=Cc1ccc([C@H]2N[C@H](C(=O)O)CC[C@@H]2C)cc1,-0.132 (inactive),-0.0045,2.18,-0.69 (inactive)
CCOC(=O)[C@H](Cc1ccccc1)NC(=O)CCC1CC(OC(=O)NCCc2ccc(F)cc2)CC2(CCCC(COC(=O)NCCCN3CCCC3=O)O2)O1 (some centres not stated),0.414 (inactive),0.701,-1.6,-2.25 (inactive)
CCOC(=O)[C@H](CC(C)C)NC(=O)CCC1CC(OC(=O)NCCc2ccc(F)cc2)CC2(CCCC(COC(=O)NCC3CCCCC3)O2)O1 (some centres not stated),-0.0257 (inactive),0.437,-1.9,-7.04 (inactive)
CCCNC(=O)OC[C@H]1O[C@H](CCON=C(C)CCN2CCc3nc(CC)c(CC)cc3C2)C=C[C@@H]1Oc1ccc(OC)cc1,-0.339 (inactive),0.27,-2.17,-5.98 (inactive)
Cc1cc2c(nc1C)CCCN2CC(O)CN1CCCc2nc(C)c(C)cc21,0.6 (inactive),-0.134,-0.958,-3.33 (inactive)
CC(C)CON=C1C[C@@H](O)[C@@H](O)[C@@H]2[C@@H]3C(=O)N(C(C)(C)C)C(=O)[C@@H]3CC[C@H]12,1.9 (inactive),0.494,1.75,-0.219 (inactive)
